# Test results published in PubChem BioAssay AID1345085 (National Center for Advancing Translational Sciences (NCATS), 2018).
# Results filed as inconclusive are left out. Unmarked numbers belong to inactive results. Calls of active or inactive are those of the source. The call rests on the fitted dose curve; in most records, active means well fitted cell-killing curve with a large enough effect; inconclusive means small, poorly fitted or top-dose-only effect, or effect the other way; inactive means no such curve, though single readings can be large or run the other way.
# Tested on: Jar
# Assay: Confirmatory qHTS for gynecologic anti-cancer compounds from libraries of approved drugs and bioactive compounds; further: nearly all actives have a fitted effect of over 55% in size
# Conditions: gynecologic cancer cell panel viability, ATPlite luminescence, 48 h; series mostly up to 57.6 µM; activity change, negative = viability loss: at the top concentration
# Method in brief: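 Cells (1,000/well) were plated, left 16 h at 37 C/5% CO2, then given compound at 11 concentrations (1:3) from 57.5 uM to 0.977 nM for 48 h. ATPlite luminescence after 15 min at room temperature gave IC50 values.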
# On the % scale 0 is the no-effect control and ±100 the full control effect; potency means the concentration at half of the fitted maximal effect.
Structure (SMILES),"activity change, negative = viability loss [%]",Potency
Cc1cc(Nc2cc(N3CCN(C)CC3)nc(Sc3ccc(NC(=O)C4CC4)cc3)n2)n[nH]1,-12.5,–
CCc1nc(C(N)=O)c(Nc2ccc(N3CCC(N4CCN(C)CC4)CC3)c(OC)c2)nc1NC1CCOCC1,–,13.4 µM (active)
Cc1cc(Nc2cc(N3CCN(C)CC3)nc(/C=C/c3ccccc3)n2)n[nH]1,–,24.3 µM (active)
CC[C@@]1(O)C(=O)OCc2c1cc1n(c2=O)Cc2cc3c(CN(C)C)c(O)ccc3nc2-1,–,7.69 µM (active)
CCC1=CC2CN(C1)Cc1c([nH]c3ccccc13)[C@@](C(=O)OC)(c1cc3c(cc1OC)N(C)[C@H]1[C@@](O)(C(=O)OC)[C@H](OC(C)=O)[C@]4(CC)C=CCN5CC[C@]31[C@@H]54)C2 (some centres not stated),–,0.133 µM (active)
COC(C)(C)CCn1nc(Nc2c(C)cccc2C)c2cnc(Nc3ccc(OCCN4CCCC4)c(F)c3)nc21,–,27.3 µM (active)
CNC(=O)c1ccccc1Sc1ccc2c(/C=C/c3ccccn3)n[nH]c2c1,–,19.3 µM (active)
COc1ccc(OC)c(-c2nnc3ccc(-c4ccc(OC)c(O[C@@H]5CCOC5)c4)nn23)c1,–,12.2 µM (active)
S=c1nc[nH]c2nc[nH]c12,–,13.7 µM (active)
CN1C2CCC1CC(OC(=O)[C@H](CO)c1ccccc1)C2 (some centres not stated),-0.748,–
CNC1CCC(N(Cc2cccc(-c3ccncc3)c2)C(=O)c2sc3ccccc3c2Cl)CC1 (configuration not stated),–,34.3 µM (active)
CS(=O)(=O)c1ccc(-c2cnc(N)c(C(=O)Nc3ccccc3)n2)cc1,-4.41,–
CNC(=O)c1nn(C)c2c1C(C)(C)Cc1cnc(Nc3ccc(N4CCN(C)CC4)cc3)nc1-2,–,1.72 µM (active)
Cc1nc(N)ncc1-c1nc(N2CCOCC2)c2sc(C(C)(C)O)cc2n1,–,7.69 µM (active)
Cc1ccc(NC(=O)c2ccc(CN3CCN(C)CC3)cc2)cc1Nc1nccc(-c2cccnc2)n1,-3.28,–
Cc1ccc(C(=O)Nc2ccc(CN3CCN(C)CC3)c(C(F)(F)F)c2)cc1C#Cc1cnc2cccnn12,–,30.6 µM (active)
CC(C)(C)C(=O)OCOP(=O)(COCCn1cnc2c(N)ncnc21)OCOC(=O)C(C)(C)C,–,9.68 µM (active)
C[C@]12CCC(=O)C=C1[C@@H]1C[C@@H]1[C@H]1[C@@H]3[C@@H]4C[C@@H]4[C@@]4(CCC(=O)O4)[C@@]3(C)CC[C@@H]12,-5.53,–
CCCCc1oc2ccccc2c1C(=O)c1cc(I)c(OCCN(CC)CC)c(I)c1,–,79.4 µM (active)

Structure (SMILES),"activity change, negative = viability loss [%]",Potency
Cc1cc(C(=O)N2CCN(c3cccc(Cl)c3)CC2)n(-c2ccccc2)n1,–,1.72 µM (active)
CC(=O)O[C@H]1C(=O)[C@@]2(C)[C@H]([C@H](OC(=O)c3ccccc3)[C@]3(O)C[C@H](OC(=O)[C@H](O)[C@@H](NC(=O)c4ccccc4)c4ccccc4)C(C)=C1C3(C)C)[C@]1(OC(C)=O)CO[C@@H]1C[C@@H]2O,–,0.0366 µM (active)
COc1ccc2cc3[n+](cc2c1OC)CCc1cc2c(cc1-3)OCO2,–,4.32 µM (active)
CCOc1ccc(Nc2nc(-c3c(C)nc4ccccn34)cs2)cc1,–,0.0243 µM (active)
Cc1ccc(C(=O)Nc2ccc(CN3CCN(C)CC3)c(C(F)(F)F)c2)cc1C#Cc1cnc2[nH]ncc2c1,6.71,–
CC(Oc1ccc2[nH]nc(/C=C/c3cnn(CCO)c3)c2c1)c1c(Cl)cncc1Cl (configuration not stated),-2.73,–
Cc1ccn(-c2ccc(-c3ncco3)cc2)c(=O)c1-c1ccc2nc(N)ncc2c1,-26.5,–
O=c1cc(CN2CCOCC2)occ1OCCCCCSc1ccnc2cc(C(F)(F)F)ccc12,–,7.69 µM (active)
Cc1nc(NC(=O)N2CCCC2C(N)=O)sc1-c1ccnc(C(C)(C)C(F)(F)F)c1 (configuration not stated),–,12.2 µM (active)
O=C(CCCCCCC(=O)Nc1ccccc1)NO,–,3.85 µM (active)
CC1=C(CO)C(=O)O[C@@H]([C@@H](C)[C@H]2CC[C@H]3[C@@H]4C[C@H]5O[C@]56[C@@H](O)C=CC(=O)[C@]6(C)[C@H]4CC[C@]23C)C1,–,8.41 µM (active)
CCC1C(=O)N(C)c2cnc(Nc3ccc(C(=O)NC4CCN(C)CC4)cc3OC)nc2N1C1CCCC1 (configuration not stated),–,0.0217 µM (active)
O=C(Nc1cccnc1)N1CCC(Cc2cccc(Oc3ccc(C(F)(F)F)cn3)c2)CC1,–,9.68 µM (active)
Nc1ccn([C@@H]2O[C@H](CO)[C@@H](O)C2(F)F)c(=O)n1,-22.8,–
CC(Oc1cc(-n2cnc3ccc(CN4CCN(C)CC4)cc32)sc1C(N)=O)c1ccccc1C(F)(F)F (configuration not stated),–,3.06 µM (active)
CCCCc1oc2ccc(NS(C)(=O)=O)cc2c1C(=O)c1ccc(OCCCN(CCCC)CCCC)cc1,–,30.6 µM (active)
CCCC(Nc1nc(-c2ccc(NC(=O)NCC)c(OC)c2)ncc1C)c1cccnc1 (configuration not stated),–,0.432 µM (active)
O=c1c(-c2ccc(O)cc2)coc2cc(O)cc(O)c12,-2.15,–
